Bioassay records: PubChem, National Center for Advancing Translational Sciences (NCATS)
This is a sample that favours compounds with a hit; in the whole collection about 9.4% have one here.
ELG1 genotoxic – genotoxicity induction in ELG1-luciferase HEK293T cells; HEK293T ELG1-luciferase reporter, luminescence, 16 h; Potency, µM (doses to about 46 µM), actives largely listed as activators; hit rate 1.3% among 330,000; AID 504466; further: nearly all actives have a fitted effect of over 60% in size
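Reporter readout depends on ELG1 protein level, which increases with genetic stress. After 16 hr compound exposure at 37 °C, luciferase activity was quantified using ONE-Glo.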
ELG1 DNA repair – ELG1-dependent DNA repair inhibition | HEK293T ELG1-luciferase reporter, luminescence, 16 h; DNA damage induced by 5-fluorouridine | Potency, µM (highest dose often 46.1 µM), most hits filed as inhibitors | hit rate 2.3% among 330,000 | AID 504467; further: nearly all actives have a fitted effect of over 55% in size
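Step one: seed 2,000 cells per well. Step two: pin-transfer compound or DMSO alongside 5-fluorouridine. Step three: incubate 16 hr, 37 °C, 5% CO2. Step four: add ONE-Glo, wait 30 min, read luminescence.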
FLuc counter – inhibits or activates purified firefly luciferase, miR-21 counter-screen | P08659 | Potency, µM (doses to about 57.5 µM), hits mostly inhibitors | purified FLuc, Km substrates, luminescence inhibition | hit rate 6.9% among 360,000; further: nearly all actives have a fitted effect of over 55% in size
Target sequence (P08659 whole entry, looked up): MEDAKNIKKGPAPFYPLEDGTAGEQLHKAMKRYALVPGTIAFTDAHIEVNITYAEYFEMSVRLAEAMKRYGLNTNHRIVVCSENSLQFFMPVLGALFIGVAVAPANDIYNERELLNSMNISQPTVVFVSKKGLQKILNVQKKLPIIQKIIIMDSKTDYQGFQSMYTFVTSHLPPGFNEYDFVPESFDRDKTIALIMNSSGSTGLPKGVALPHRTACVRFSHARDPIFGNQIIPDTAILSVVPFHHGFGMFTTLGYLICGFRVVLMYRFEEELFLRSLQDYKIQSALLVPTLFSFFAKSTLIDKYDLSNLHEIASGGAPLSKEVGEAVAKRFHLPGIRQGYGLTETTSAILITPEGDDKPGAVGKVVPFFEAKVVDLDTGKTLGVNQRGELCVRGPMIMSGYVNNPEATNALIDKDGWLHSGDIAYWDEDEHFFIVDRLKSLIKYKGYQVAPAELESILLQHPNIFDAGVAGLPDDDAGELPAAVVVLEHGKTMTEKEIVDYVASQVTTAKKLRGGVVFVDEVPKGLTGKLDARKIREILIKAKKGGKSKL
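Biochemical qHTS of compounds, final roughly 60 µM downward over six points, against 10 nM purified firefly luciferase using Km concentrations of substrates (10 uM D-luciferin, 10 uM ATP) in Tris acetate pH 7.5 buffer; luminescence output.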
SMN2 splice enh – increases expression of the SMN2 splice variant. hit rate 2.8% among 210,000. Potency, µM (titrated, usually from 46.1 µM), hits mostly activators. AID 1458. HEK293 SMN2-luciferase splicing reporter, luminescence, 30-36 h; further: nearly all actives have a fitted effect of over 55% in size
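HEK293 cells carry an SMN2 […]–luciferase reporter in which exon 7 inclusion puts luciferase in frame. Cells were plated 10-12 h before compound addition, then incubated 30-36 h at 37C. ONE-Glo luminescence was read; sodium butyrate at 4.5 mM final served as control.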
Rab9 promoter act – activators of Rab9 promoter. Huh7 Rab9 promoter-luciferase reporter, luminescence, 24 h. Potency, µM (titrated, usually from 9.22 µM), hits mostly activators. hit rate 2.8% among 320,000; further: nearly all actives have a fitted effect of over 60% in size
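Huh7 cells stably carrying Rab9 promoter–luciferase reporter, plated 1500 cells/well, compound added after 2 h and incubated 24 h at 37 °C; luciferase luminescence then read after 10 min with detection reagent.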
NPC1 promoter act – NPC1 promoter activation; Huh7 NPC1 promoter luciferase reporter, 24 h; Potency, µM (doses to about 9.22 µM), actives largely listed as activators; hit rate 2.4% among 320,000; further: nearly all actives have a fitted effect of over 60% in size
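Compounds in DMSO were transferred onto Huh7 NPC1-luciferase reporter cells pre-incubated 2 h; after 24 h at 37 °C, Amplite reagent was dispensed and luminescence recorded 10 min later.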
A number is an active result; [ ] = remark or other dose. The call rests on the fitted dose curve; in most records, active means well fitted curve in the direction sought with a large enough effect; inconclusive means small, poorly fitted or top-dose-only effect, or another doubt; inactive means no such curve, though single readings can be large; an effect the other way counts as inactive or inconclusive.

Results for O=C(COC(=O)c1cccs1)c1ccccc1 ?
ELG1 genotoxic: inactive; ELG1 DNA repair: inconclusive; FLuc counter: 0.85µM; SMN2 splice enh: inactive; Rab9 promoter act: 4µM; NPC1 promoter act: inconclusive

How did Oc1cccc(/C=N/Nc2ncnc3c2ncn3Cc2ccccc2)c1 do in these assays?
ELG1 genotoxic: inactive; ELG1 DNA repair: inconclusive; FLuc counter: 13µM; SMN2 splice enh: inactive; Rab9 promoter act: inactive; NPC1 promoter act: inactive

What do the screens show for `Cc1cc(NC(=O)Nc2ccccc2Cl)no1`?
ELG1 genotoxic: inactive; ELG1 DNA repair: inconclusive; FLuc counter: 15µM; Rab9 promoter act: inactive; NPC1 promoter act: inactive

What do the screens show for `Oc1ccccc1/C=N/NC(=S)NC1CC2CCC1C2` (centres undefined)?
ELG1 genotoxic: inactive; ELG1 DNA repair: inconclusive; FLuc counter: 27µM; Rab9 promoter act: 2.8µM; NPC1 promoter act: 2µM

Results for CC(C)n1c(CN(C)Cc2ccccc2)nc2c1c(=O)n(C)c(=O)n2C ?
ELG1 genotoxic: inactive; ELG1 DNA repair: 4.11µM; FLuc counter: inactive; Rab9 promoter act: inactive[1.84 µM]; NPC1 promoter act: inactive

What do the screens show for `COc1ccc(-n2cc(C(=O)N(CCN(C)C)Cc3ccccc3)c3ccccc3c2=O)cc1`?
FLuc counter: inactive

How did CCOc1ccc(/C=N/NC(=O)c2cc(-c3ccco3)nc3ccccc23)cc1 do in these assays?
ELG1 genotoxic: inactive; ELG1 DNA repair: inactive; FLuc counter: inconclusive; SMN2 splice enh: inconclusive; Rab9 promoter act: inactive; NPC1 promoter act: inactive

How did Cc1ccc2nc(-c3ccc(NC(=O)C4CCCO4)cc3)[nH]c2c1 (centres undefined) do in these assays?
ELG1 genotoxic: inconclusive; ELG1 DNA repair: inconclusive; FLuc counter: 0.6µM; SMN2 splice enh: 0.56µM; Rab9 promoter act: 0.32µM; NPC1 promoter act: 0.28µM

What do the screens show for `Cc1cccc(NC(=O)c2ccc3c(=O)n4c(nc3c2)CCCCC4)n1`?
ELG1 genotoxic: inconclusive; ELG1 DNA repair: inconclusive; FLuc counter: 4.8µM; Rab9 promoter act: 0.5µM; NPC1 promoter act: 1.3µM

Results for COc1ccc(Nc2nc3ccc(Cl)cc3n3nnnc23)cc1OC ?
FLuc counter: inconclusive; SMN2 splice enh: inactive

How did O=C(Nc1nc2ccccc2c(=O)s1)c1ccco1 do in these assays?
ELG1 genotoxic: inactive; ELG1 DNA repair: inactive; FLuc counter: 15.1µM; Rab9 promoter act: inactive; NPC1 promoter act: inactive

How did Cn1c(-c2ccccc2)cnc1SCC(=O)N1CCCc2ccccc21 do in these assays?
ELG1 genotoxic: inactive; ELG1 DNA repair: inactive; FLuc counter: inconclusive; SMN2 splice enh: inactive[1.84 µM]; Rab9 promoter act: inactive; NPC1 promoter act: inactive

What do the screens show for `CCN(C(=O)C1CCCN(S(=O)(=O)c2c(C)noc2/C=C/N(C)C)C1)c1cccc(C)c1` (centres undefined)?
FLuc counter: inactive; SMN2 splice enh: inactive

How did Cc1cccc2c1-c1sc(C(=O)N(C)c3cccc(C(F)(F)F)c3)cc1CO2 do in these assays?
FLuc counter: inactive; SMN2 splice enh: inactive

What do the screens show for `O=C(Nc1ccc(NC(=O)c2cccs2)cc1)c1cccs1`?
ELG1 genotoxic: inconclusive; ELG1 DNA repair: inconclusive; FLuc counter: inactive; Rab9 promoter act: inconclusive; NPC1 promoter act: inconclusive

What do the screens show for `C/C(=N/NC(=O)c1ccncc1)c1c[nH]c2ccccc12`?
ELG1 genotoxic: inactive; ELG1 DNA repair: inconclusive; FLuc counter: inactive; SMN2 splice enh: inactive; Rab9 promoter act: inactive; NPC1 promoter act: inactive

Results for O=c1c2ccccc2sn1-c1cc(S(=O)(=O)N2CCOCC2)ccc1N1CCOCC1 ?
ELG1 genotoxic: inactive; ELG1 DNA repair: inactive; FLuc counter: 4.8µM; SMN2 splice enh: inactive; Rab9 promoter act: inactive; NPC1 promoter act: inactive

Results for COc1ccc(OC)c(NC(=O)c2nnn(Cc3ccc(Br)cc3F)c2N)c1 ?
ELG1 genotoxic: inactive; ELG1 DNA repair: 21µM; FLuc counter: inactive; SMN2 splice enh: inactive; Rab9 promoter act: inactive; NPC1 promoter act: inactive

How did COc1ccc(S(=O)(=O)N2CCN(CC(=O)Nc3ccc(Cl)c(C(F)(F)F)c3)CC2)cc1 do in these assays?
FLuc counter: inactive

How did CC(=O)Nc1nc(C)c(-c2csc(Nc3cccc([N+](=O)[O-])c3)n2)s1 do in these assays?
ELG1 genotoxic: inactive; ELG1 DNA repair: 2.9µM; FLuc counter: inactive; SMN2 splice enh: inactive; Rab9 promoter act: inactive; NPC1 promoter act: inactive

What do the screens show for `COCC(=O)Nc1ccc(OC)c(Cl)c1`?
ELG1 genotoxic: inactive; ELG1 DNA repair: inconclusive; FLuc counter: inactive; Rab9 promoter act: inactive; NPC1 promoter act: inactive

Results for CCOC(=O)/C(=N/Nc1ccccc1)c1csc(Nc2ccccc2)n1 ?
ELG1 genotoxic: inactive; ELG1 DNA repair: inconclusive; FLuc counter: inconclusive; SMN2 splice enh: inactive; Rab9 promoter act: inactive; NPC1 promoter act: inactive

Results for O=C(/C=C/c1ccc(Br)cc1)NC(=S)N1CCOCC1 ?
ELG1 genotoxic: inactive; ELG1 DNA repair: inactive; FLuc counter: 13.5µM; Rab9 promoter act: inactive; NPC1 promoter act: inactive

What do the screens show for `O=c1c2c(nc3cc(-c4cccc(F)c4)[nH]n13)CCC2`?
ELG1 genotoxic: inconclusive; ELG1 DNA repair: inconclusive; FLuc counter: 6µM; SMN2 splice enh: 8.9µM; Rab9 promoter act: 1.1µM; NPC1 promoter act: 1.6µM

Results for CC(=O)Nc1ccc(N=Nc2ccc(O)cc2)cc1 ?
ELG1 genotoxic: inconclusive; ELG1 DNA repair: inconclusive; FLuc counter: 11µM; SMN2 splice enh: inactive[1.84 µM]; Rab9 promoter act: 3.5µM; NPC1 promoter act: inconclusive

What do the screens show for `O=C(C1=C[C@H](c2ccc3c(c2)OCO3)C[C@H](OCc2ccc(CO)cc2)O1)N1CCN(Cc2ccc3c(c2)OCO3)CC1`?
ELG1 genotoxic: inactive; ELG1 DNA repair: 16µM; FLuc counter: inactive; Rab9 promoter act: inactive; NPC1 promoter act: inactive

Results for Cc1ccc(S(=O)(=O)c2nnn3c2nc(NCc2cccs2)c2sccc23)cc1C ?
FLuc counter: inactive

Results for O=C(NC1CCOC1)c1cc(COc2cccc(C(F)(F)F)c2)on1 (centres undefined) ?
ELG1 genotoxic: inconclusive; ELG1 DNA repair: inconclusive; FLuc counter: 24µM; Rab9 promoter act: inconclusive; NPC1 promoter act: inactive

What do the screens show for `CSc1ccc(/C=C/c2nc3ccccc3n2S(=O)(=O)c2ccc(Br)cc2)cc1`?
FLuc counter: 0.043µM; SMN2 splice enh: 0.5µM

What do the screens show for `O=C(Nc1cccc(-c2cnc3ccccc3n2)c1)c1ccc(Cl)cc1`?
ELG1 genotoxic: inactive; ELG1 DNA repair: inactive; FLuc counter: inactive; SMN2 splice enh: inactive; Rab9 promoter act: inactive; NPC1 promoter act: inactive

Results for Cc1ccccc1Cn1c(SCc2ccc(C(=O)N3CCCCC3)cc2)nc2ccncc21 ?
FLuc counter: inconclusive; SMN2 splice enh: inactive
